Measured values as given in PubChem BioAssay AID1159580 (chemical genetic matrix, 2015).
Screen size: about 5,500 compounds; about 2,000 (36%) were called active. Inconclusive results (about 18%) are left out. No stated cut-off is given here; in the data, active means normalized growth mostly below about 0.91 (no sharp cut-off); inconclusive means no clear call, values can overlap the other calls; inactive means mostly above about 0.92. Some of the results follow.

Assay: chemical genetic growth profiling, strain panel (AID 1159580);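 further: tested at 20 µM; growth read once vehicle control cultures reached saturation at 30 °C; 1 = growth at the plate median or of vehicle wells; lower values mean less growth of the strain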
Conditions: S. cerevisiae deletion strains, growth OD

Measured: normalized growth

COc1cc([C@@H]2c3cc4c(c(O)c3C[C@H]3COC(=O)[C@@H]32)OCO4)cc(OC)c1OC
inactive: locus YAL013W, strain DEP1, active compounds read low 0.986 | locus YAL021C, strain ccr4, active compounds read low 0.995 | locus YAL026C, strain drs2, active compounds read low 0.992 | locus YAL030W, strain snc1, active compounds read low 0.986 | locus YBL061C, strain skt5, active compounds read low 0.994 | locus YBR009C, strain hhf1, active compounds read low 0.993 | locus YBR021W, strain FUR4, active compounds read low 1 | locus YBR023C, strain chs3, active compounds read low 0.999 | locus YBR171W, strain sec66, active compounds read low 0.971 | locus YBR229C, strain ROT2, active compounds read low 0.985 | locus YBR231C, strain swc5, active compounds read low 0.977 | locus YBR279W, strain paf1, active compounds read low 0.994 | locus YCL011C, strain gbp2, active compounds read low 0.996 | locus YCL016C, strain dcc1, active compounds read low 1 | locus YCL029C, strain bik1, active compounds read low 0.978 | locus YCL069W, strain vba3, active compounds read low 1 | locus YCR088W, strain abp1, active compounds read low 0.984 | locus YDL005C, strain med2, active compounds read low 0.979 | locus YDL035C, strain GPR1, active compounds read low 0.981 | locus YDL040C, strain nat1, active compounds read low 0.994 | locus YDL074C, strain BRE1, active compounds read low 1.05 | locus YDL101C, strain DUN1, active compounds read low 0.985 | locus YDL134C, strain PPH21, active compounds read low 0.997 | locus YDL185W, strain tfp1, active compounds read low 0.959 | locus YDL192W, strain arf1, active compounds read low 0.972 | locus YDR001C, strain nth1, active compounds read low 0.988 | locus YDR069C, strain doa4, active compounds read low 0.981 | locus YDR101C, strain arx1, active compounds read low 0.995 | locus YDR137W, strain rgp1, active compounds read low 0.993 | locus YDR150W, strain NUM1, active compounds read low 0.973 | locus YDR159W, strain sac3, active compounds read low 0.967 | locus YDR162C, strain NBP2, active compounds read low 0.998 | locus YDR195W, strain ref2 0.93 | locus YDR297W, strain sur2, active compounds read low 0.976 | locus YDR318W, strain mcm21, active compounds read low 0.986 | locus YDR334W, strain swr1, active compounds read low 0.987 | locus YDR335W, strain msn5, active compounds read low 1 | locus YDR388W, active compounds read low 0.991 | locus YDR392W, strain spt3, active compounds read low 0.924 | locus YDR502C, strain sam2, active compounds read low 0.983 | locus YEL003W, strain gim4, active compounds read low 0.983 | locus YEL037C, strain rad23, active compounds read low 0.993 | locus YEL061C, strain CIN8 (second series), active compounds read low 1 | locus YEL061C, strain CIN8, active compounds read low 0.99 | locus YER015W, strain faa2, active compounds read low 1 | locus YER016W, strain bim1, active compounds read low 0.979 | locus YER110C, active compounds read low 0.971 | locus YER111C, strain swi4, active compounds read low 0.989 | locus YER155C, strain BEM2 (second series), active compounds read low 0.96 | locus YER155C, strain BEM2, active compounds read low 0.994 | locus YER167W, strain BCK2, active compounds read low 0.976 | locus YFR010W, strain ubp6, active compounds read low 0.995 | locus YGL078C, strain dbp3, active compounds read low 0.986 | locus YGL086W, strain mad1, active compounds read low 0.982 | locus YGL167C, strain pmr1, active compounds read low 0.991 | locus YGL173C, strain kem1, active compounds read low 0.98 | locus YGL227W, strain vid30, active compounds read low 0.983 | locus YGL240W, strain doc1, active compounds read low 0.961 | locus YGL248W, strain PDE1, active compounds read low 0.988 | locus YGL253W, strain hxk2, active compounds read low 0.994 | locus YGR078C, strain PAC10, active compounds read low 1.03 | locus YGR135W, strain pre9, active compounds read low 1.02 | locus YGR229C, strain SMI1, active compounds read low 1.05 | locus YGR252W, strain gcn5, active compounds read low 1.04 | locus YHR013C, strain ard1, active compounds read low 1 | locus YHR027C, strain rpn1, active compounds read low 0.976 | locus YHR030C, strain SLT2, active compounds read low 0.979 | locus YHR079C, strain IRE1 (second series), active compounds read low 0.983 | locus YHR094C, strain hxt1, active compounds read low 0.974 | locus YHR129C, strain ARP1, active compounds read low 0.993 | locus YHR142W, strain chs7, active compounds read low 1.02 | locus YHR200W, strain rpn10, active compounds read low 0.975 | locus YIL066C, strain RNR3, active compounds read low 0.983 | locus YIL073C, strain SPO22, active compounds read low 0.923 | locus YIL125W, strain kgd1, active compounds read low 0.986 | locus YIR030C, strain dcg1, active compounds read low 0.982 | locus YJL092W, strain hpr5, active compounds read low 0.999 | locus YJL095W, strain BCK1 (second series), active compounds read low 0.987 | locus YJL095W, strain BCK1, active compounds read low 1.05 | locus YJL115W, strain asf1, active compounds read low 0.987 | locus YJL129C, strain trk1, active compounds read low 0.962 | locus YJL134W, strain LCB3, active compounds read low 0.982 | locus YJL154C, strain vps35, active compounds read low 0.987 | locus YJL164C, strain tpk1, active compounds read low 1 | locus YJL166W, strain qcr8, active compounds read low 0.995 | locus YJL168C, strain set2, active compounds read low 0.985 | locus YJL187C, strain SWE1 (second series), active compounds read low 1.01 | locus YJL187C, strain SWE1, active compounds read low 0.983
